Data: PubChem BioAssay AID1626 (SRMLSC, 2009)
“And” between values parts separate entries of the source, which are not always exact repeats. Equal entries are not always repeated. Out of some 220,000 compounds screened, about 2,000 (0.91%) were called active. Not shown: some 2% with an inconclusive outcome. The list is a sample of the results. Potency and affinity values are given separately. A number with no mark means an inactive call. Rule as the data show it: inconclusive = inhibition above about 80% without an active follow-up result; inactive = below that; test concentration not stated here.

assay: M. tuberculosis H37Rv growth inhibitors, H37Rv strain (AID 1626); settings: stronger effect = higher value, concentration not given here;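 also: bacteria incubated seven days before Alamar blue readout; 0% = bacteria only wells and 100% = bacteria with antibiotic wells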

SMILES	inhibition
O=c1cc(N2CCCCC2)c2ccccc2o1	-1.79%
CCOc1cc(CN2CCN(c3cccc(C(F)(F)F)c3)CC2)ccc1O	-11.9%
CCC/C=N/NC(=O)c1cccc(Br)c1	7.16%
Cc1ccc(-c2nsc(SCC(=O)NCc3ccc4c(c3)OCO4)n2)cc1	13.2%
COc1ccc(-c2nsc(SCC(=O)NCc3ccc4c(c3)OCO4)n2)cc1	6.74%
O=C(CSc1nc(-c2ccccc2Cl)ns1)Nc1ccc2c(c1)OCO2	98.8%
Cc1ccccc1-c1nsc(SCC(=O)Nc2ccc3c(c2)OCO3)n1	16.3%
Cc1ccc(NC(=O)C2CCCN(C(=O)c3ccc(Cl)cc3)C2)cc1C (stereo not drawn)	2.5%
CC1=NN(C(=O)c2ccco2)C(O)(c2ccccc2)C1 (stereo not drawn)	-2.5%
CC(=O)c1cccc(N(CC(=O)N2CCCCC2)S(C)(=O)=O)c1	1.7%
CCOc1cc(NC(=S)NCC2CCCO2)c(OCC)cc1NC(=O)c1ccc(F)cc1 (stereo not drawn)	1.9%
COc1ccc(-c2[nH]ncc2CNCCn2cccn2)c(F)c1	-7%
COc1ccccc1OCC(O)CNCc1ccc2c(c1)OCO2 (stereo not drawn)	-7.62%
Cc1[nH]n(-c2ccccc2)c(=O)c1C=NCCc1ccccc1	0.59%
CCCCN=Cc1c(C)[nH]n(-c2ccccc2)c1=S	-2.18%
CS/C(=C\[N+](=O)[O-])Nc1ccc(F)cc1	3.42%
O=C(CN1CCCc2ccccc21)NC(=O)NC1CCCCC1	6.06%
O=C(NC(Nc1nc2ccccc2s1)(C(F)(F)F)C(F)(F)F)c1ccccc1	-8.04%
O=C(NC(Nc1nc2ccc([N+](=O)[O-])cc2s1)(C(F)(F)F)C(F)(F)F)c1cccnc1	5.87%
Cc1cc2nnc(SCC(=O)NCc3cccs3)n2c(N)n1	-5.08%
COc1ccc(-c2nn(-c3ccccc3)cc2/C=N/n2cnnc2)cc1OC	-15.3%
COc1ccc(-c2nn(-c3ccccc3)cc2/C=N/NC(N)=S)cc1OC	2.96%
CCCn1nnnc1NC(=O)COc1ccc(CC)cc1	0.65%
CC(=O)N1N=C(c2cccnc2)OC1c1ccccc1Cl (stereo not drawn)	2.68%
C/C(=C\C(=S)Nc1ccccc1)Nc1ccccc1	4.78%

SMILES	inhibition
NC(=O)c1ccc(NC(=O)COC(=O)/C=C/c2cccs2)cc1	-2.1%
CCCCC(=O)Nc1ccc(C)c(O)c1	2.73%
CCCCC(=O)Nc1cccc(NC(=O)CC)c1	3.01%
COc1ccc(N/C(C)=C/C(=S)Nc2ccccc2)cc1	29.2%
Cc1ccc(NC(=O)COC(=O)/C=C/c2cccs2)cc1	-0.47%
CC(C)CC(=O)Nc1ccc2ccccc2c1	85.1% and -4.53%
O=C(CS)Nc1ccc2ccccc2c1	-9.08%
O=S(=O)(CCOc1ccccc1)c1nc2ccccc2[nH]1	-6.66%
COCCCn1c(SCC(=O)Nc2nc3ccccc3s2)nnc1-c1ccoc1C	4.35%
Cc1cc(C)c(S(=O)(=O)N2CCCCC2)c(C)c1N(C)S(=O)(=O)c1ccc(Cl)cc1	1.13%
CCOc1nc(C)ccc1-c1noc(CC)n1	-1.19%
CCOC(=O)C1CSC(CC(=O)Nc2ccc(Cl)cc2)C(=O)N1 (stereo not drawn)	-6.13%
OC1(CNCc2cn[nH]c2-c2cc3ccccc3o2)CCCCC1	-6.25%
COc1cccc(-n2c(SCc3c(C)noc3C)nnc2-c2cccc(S(=O)(=O)N(C)C)c2)c1	4.97%
Cc1ccccc1OCc1csc(N)n1	3.59%
CN=C(C)c1c(O)c2ccccc2oc1=O	-1.28%
CC(C)N(C(=O)Cn1c(SCC(=O)Nc2nccs2)nc2ccccc21)C(C)C	0.44%
CC(=O)N1N=C(c2cccc(Br)c2)OC12CCCC2	-8.1%
CCC(=O)Nc1ccc(-c2csc(C)n2)cc1	45.9%
CC(=O)Nc1ccc2ccccc2c1	12.4%
CCOC(=O)C(C(=O)OCC)C(Nc1ccccc1)c1ccccc1 (stereo not drawn)	1.08%
CCOC(=O)CS(=O)(=O)c1ccc2ccccc2c1	-12.2%
Cc1nc(-c2ccc(NC(=O)CC(C)C)cc2)cs1	31.2%
CC(=O)CC(=O)Nc1ccc(Nc2ccccc2)cc1	6.81%
O=C(Nc1ccc(Cl)c([N+](=O)[O-])c1)ONC1=NCCCCC1	0.03%

SMILES	inhibition
CCCNC(=O)NC(=O)CN1C(=O)NC(C)(c2ccc(C)cc2)C1=O (stereo not drawn)	-1.35%
CC(C(N)=O)N1C(=O)C2C3C=CC(C3)C2C1=O (stereo not drawn)	-3.12%
Cc1ccc(-c2cc(C(=O)NCc3cccnc3)no2)cc1	3.89%
Cc1ccc(NC(=S)NCCc2c[nH]c3ccccc23)c(C)c1	4.17%
Cc1c(/C=C/C(=O)c2cccs2)cnn1C	-1.78%
Cc1nn(C)cc1/C=C/C(=O)c1cccs1	2.82%
CCN(CC)C(=S)SCC(=O)Nc1ncc2c(n1)CC(C)(C)CC2=O	1.56%
CC1=C(C(=O)Nc2ccccc2)C(c2ccco2)C(C#N)=C(SCC(=O)Nc2cccc(C)c2C)N1 (stereo not drawn)	4.09%
CC(=O)C1=C(C)NC(SCc2ccc(C#N)cc2)=C(C#N)C1c1ccco1 (stereo not drawn)	-1.27%
CC(=O)C1=C(C)NC(SCC(=O)c2ccccc2)=C(C#N)C1c1ccco1 (stereo not drawn)	43.6%
CC(=O)C1=C(C)NC(SCC(=O)c2ccc(Cl)cc2Cl)=C(C#N)C1c1ccco1 (stereo not drawn)	12.4%
CC(=O)C1=C(C)NC(SCC(=O)c2ccc(Cl)cc2)=C(C#N)C1c1ccco1 (stereo not drawn)	50%
CCOc1ccccc1NC(=O)CSC1=C(C#N)C(c2ccco2)C(C(=O)Nc2nc3ccccc3s2)=C(C)N1 (stereo not drawn)	49.1%
CC(=O)C1=C(C)NC(SCC(N)=O)=C(C#N)C1c1ccco1 (stereo not drawn)	-4.99%
CC(=O)C1=C(C)NC(SCC(=O)c2cc(Cl)ccc2Cl)=C(C#N)C1c1ccco1 (stereo not drawn)	15.3%
CN1CCN(C(=O)c2cc3nc(-c4ccc(F)cc4)cc(C(F)(F)F)n3n2)CC1	-1.56%
CC(C)OP(=O)(OC(C)C)C(O)c1ccc(Br)cc1 (stereo not drawn)	-5.46%
O=S(=O)(c1ccc(Cl)s1)N1CCC(Cc2ccccc2)CC1	-5.95%
O=C(Nc1cccc([N+](=O)[O-])c1)c1ccc(N2CCCC2=O)cc1	3.44%
COc1cc(C(=O)NNC(=O)c2ccoc2C)cc(OC)c1OC	-3.54%
COc1ccc(C)cc1NC(=O)COC(=O)C1CCN(C(=O)c2ccc(Cl)cc2)CC1	3.93%
Cc1ccc(NC(=O)Cn2c(O)c(N=NC(=O)c3ccncc3)c3ccccc32)cc1	-1.42%
O=C(C1CCCCC1)N1CCN(C(=O)C2CCCCC2)CC1	-1.95%
Cc1c(CCC(=O)O)c(=O)n2c([nH]c3ccccc32)c1C#N	-32.2%
Cc1c(CCC(C)C)c(=O)n2c([nH]c3ccccc32)c1C#N	5.47%

SMILES	inhibition
CCc1cc(=S)n2c([nH]c3ccccc32)c1C#N	-2.47%
CCc1c(C)c(C#N)c2[nH]c3ccccc3n2c1=S	-5.86%
COc1c(O)ccc2cnn(-c3ccccc3C)c(=O)c12	-8.74%
CC1CC(C)CN(CC(O)COCCOc2ccc(Br)cc2)C1 (stereo not drawn)	0.51%
CCCCN1CC[C@H]2C=CC[C@@H](C(=O)Nc3ccccc3)[C@H]2C1=O	-7.03%
Cn1c(-c2ccccc2)cc(=O)c2ccccc21	1.71%
c1ccc(-c2cc3c(ccc4nonc43)nn2)cc1	-7.6%
COc1ccc2c(c1)c(=O)cc(-c1ccccc1)n2C	-2.37%
[O-][n+]1onc2c3ccnnc3ccc21	58.6%
CCCCCC(=O)N/N=C(\C)c1ccc(N2CCCCC2)cc1	-2.51%
CCOc1ccc2cc(C3CC(c4ccco4)=NN3S(C)(=O)=O)c(=O)[nH]c2c1 (stereo not drawn)	0.83%
COc1ccccc1OCCSc1nc2ccccc2n1CCO	-6.33%
O=C1CC(NCc2ccc(F)cc2)C(=O)N1c1ccccc1 (stereo not drawn)	-1.25%
CCOC(=O)N1CCN(C(=O)C2CCN(S(=O)(=O)c3ccc(C)cc3)CC2)CC1	-7.16%
COc1ccccc1-n1c(SCC(=O)N2CCOCC2)nc(O)c(Cc2ccccc2)c1=O	-3.87%
C[C@@H]1C=C[C@](Cc2ccccc2)(C(=O)NCC2CC2)N1C(=O)c1ccccc1	-23%
COc1cc2c(cc1NC(=O)COc1ccccc1OC)oc1ccccc12	0.28%
COc1ccccc1CC(=O)Nc1cc2oc3ccccc3c2cc1OC	-9.4%
COc1ccccc1NC(=S)NCc1ccc2c(c1)OCO2	7.62%
COc1cc2c(cc1NC(=O)c1ccc3c(c1)OCO3)oc1ccccc12	-1.46%
O=C(CN(C(=O)Cn1nnc(-c2ccc(F)cc2)n1)C1CCCC1)NC1CCCC1	0.92%
O=[N+]([O-])c1ccc(N2CCN(C(=S)c3cccc([N+](=O)[O-])c3)CC2)cc1	1.74%
CCN(C1CCCCC1)S(=O)(=O)c1ccc(C(=O)O)cc1	-11.6%
